# From PubChem BioAssay (NCI)
# Where “and” joins values, the source holds several entries; their conditions need not be identical. Identical values can stand only once. The panel holds about 83,000 compounds, 20% with a hit somewhere; the sample as a whole holds those more often.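 Interpretation: 100, growth as untreated; towards 0, rising growth inhibition; 0, no net growth; 0 to -100, cell death. Compounds scoring below 10 were considered active.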 Values without a mark were called inactive. Calls of active or inactive are those of the source.
# Test system: SK-MEL-2 melanoma
# Experiment: NCI-60 one-dose screen, 48 h (100 = growth as untreated, 0 = no growth, -100 = all killed)
# Settings: 4.75 µM
# Protocol: Growth inhibition of the SK-MEL-2 human tumor cell line is measured as a screen for anti-cancer activity. Cells are grown in 96 well plates and exposed to the test compound for 48 hours. Compounds are tested at a single concentration, which is 10^-5 M for most compounds. The reported endpoint is percent growth (GI% or GIPRCNT), where numbers from 0 - 100% represent growth inhibition, and numbers from -100% - 0 represent cell death. For example, a value of 40 represents 60% growth inhibition. A value of 0 means no net growth occurred over the course of the experiment. A value of -40 indicates 40% of cells at the beginning of the experiment died by the end of the experiment. A value of -100 means all cells are dead at the end of the experiment.
# NCI-60 Human Tumor Cell Lines Screen was performed using the standard one-dose NCI protocol, which is described in more detail at https://dtp.cancer.gov/discovery_development/nci-60/default.htm.
# Compounds with GIPRCNT values below 10 were considered active. Activity score was based on GIPRCNT using the following formula: […]
# Score is 0 for GIPRCNT values of 100 or above, 50 for GIPRCNT values of 0, and 100 for GIPRCNT values of -100.
row,SMILES,growth
1,CC(=O)OCC1OC([S-])C(OC(C)=O)C(OC(C)=O)C1OC(C)=O.[Au+].c1ccc(CN2[CH-]N(Cc3ccccc3)C(c3ccccc3)=C2c2ccccc2)cc1,-22.7% (active)

# Same assay, conditions: 10 µM
row,SMILES,growth
1,O=C(O)CCCc1ccc(N(CCCl)CCCl)cc1,102% and 109%
2,CC(=O)OCC1OC([S-])C(OC(C)=O)C(OC(C)=O)C1OC(C)=O.[Au+].c1ccc(CN2[CH-]N(Cc3ccccc3)C(c3ccccc3)=C2c2ccccc2)cc1,-30.8% (active)

# Same assay, conditions: 10 µM unless noted
row,SMILES,growth
1,CCC(Br)(CC)C(=O)NC(N)=O,109%
2,O=S(=O)(F)c1cccc(Cl)c1C[P+](c1ccccc1)(c1ccccc1)c1ccccc1,97.1%
3,CCN(CC)CCn1c(=O)n(C)c2ccccc21,109%
4,C/C(=N/OC(=O)N(C)C)c1ccc(Cl)c(Cl)c1,111%
5,CC1=C2[C@H]3OC(=O)[C@@H](C)[C@@H]3CC[C@@]2(C)C=CC1=O,-0.59% (active)
6,CCCn1cc2c3c(cccc31)[C@H]1C[C@@H](C)CN(C)[C@@H]1C2,134%
7,COc1ccc2c(c1)c(-c1nc(-c3c[nH]c4ncccc34)cs1)cn2CCCCN1CCOCC1,69%
8,COc1ccc2c(c1)c(-c1nc(-c3cn(C)c4ncccc34)cs1)cn2CCCCN1CCOCC1,64.4%
9,COc1ccc2c(c1)C1(C)CCN(C)CC(C1)C2O (stereo not given),105%
10,Cc1cc(Br)c([N+](=O)[O-])cc1[N+](=O)[O-],111%
11,CC[C@@H](C)C(=O)O[C@H]1[C@H](O)[C@H]2[C@@H](CN3C[C@@H](C)CC[C@H]3[C@@]2(C)O)[C@@H]2C[C@]34O[C@]5(O)[C@@H](OC(=O)[C@@](C)(O)CC)CC[C@@]3(C)[C@@H]5[C@@H](OC(C)=O)[C@@H](OC(C)=O)[C@H]4[C@@]21O,103%
12,Oc1cc(Cl)ccc1Oc1ccc(Cl)cc1Cl,16.6%
13,O=S1(=O)OCCO1,113%
14,C=CCOC(=O)C(Br)CC (stereo not given),106%
15,Cc1cc[c-]cc1.Fc1c[c-]c(-c2ccccn2)c(F)c1.N#CCC[PH+](CCC#N)c1ccccc1.[Pt+2],59.4%
16,CC[C@H](C)[C@H](NC(=O)c1cnccn1)C(=O)N(C)[C@H](C[C@@H](OC(C)=O)c1nc(C(=O)N[C@@H](Cc2ccccc2)C[C@H](C)C(=O)OC)cs1)C(C)C,31.3%
17,C[N+]1(CC#CC[N+]2(C)CCCC2)CCCC1,98.5%
18,O=C1NC(=O)C(=Cc2ccccc2)C(=O)N1,106% and 114%

row,SMILES,growth
1,CC(C)CCC1C(=O)NC(=O)NC1=O,81.8%
2,O=C=Nc1ccc(Br)cc1,109%
3,Oc1ccccc1C=NCCN=Cc1ccccc1O.[Fe],92.4%
4,Cc1cc(N(CCCl)CCCl)ccc1/C=N\NC(=O)c1cccnc1,77.4% and 114%
5,CC1=C([Te]c2ccccc2)C(=O)c2ccccc2C1=O,9.62% (active)
6,CC(=O)C(N)Cc1ccccc1 (stereo not given),107%
7,OCCN=Cc1c[nH]c2ccccc12,109%
8,C[C@]12CCc3nc(-c4ccc(O)c(O)c4)sc3C1=CC[C@@H]1[C@@H]2CC[C@]2(C)C(=O)CC[C@@H]12,104%
9,CCN1C(=O)CC(=O)N(CC)C1=S,97%
10,O=C1CN2CCC1CC2,101%
11,CSc1cc(/C=C(\C)[C@@H]2C[C@@H]3O[C@]3(C)CCC[C@H](C)[C@H](O)[C@@H](C)C(=O)C(C)(C)[C@@H](O)CC(=O)O2)n(CCNC(=O)OC(C)(C)C)n1,75.6%
12,O=C(CCCN1CCC2(CC1)C(=O)NCN2c1ccccc1)c1ccc(F)cc1,106% and 78.5%
13,Cc1cc(C(C)(C)C)ccc1O,110%
14,C=C[Se]CC(=O)/C=C/c1ccccc1,99.9%
15,CC[C@H](C)[C@H](NC(=O)C12CC(NC)(C1)C2)C(=O)N(C)[C@H](C[C@@H](OC(C)=O)c1nc(C(=O)N[C@@H](Cc2ccccc2)C[C@H](C)C(=O)OC)cs1)C(C)C,36.7%
16,CN1CCC2(CC1)C(C#N)C(=O)NC(=O)C2C#N (stereo not given),113%
17,CN1[C@@H](CC(=O)c2ccccc2)CCC[C@H]1CC(=O)c1ccccc1,42.8%
18,CC(C)COC(=O)Cc1ccccc1,113%

# Same assay, conditions: 75 µM
row,SMILES,growth [%]
1,O=C(O)CCCc1ccc(N(CCCl)CCCl)cc1,100
